Screening data: PubChem, National Center for Advancing Translational Sciences (NCATS)
Pf growth 48h: inhibits P. falciparum growth in the first generation, 48 h; P. falciparum luciferase growth in erythrocytes, 48 h; Potency, µM (doses to about 28.7 µM), for inactives: at the top dose activity change, negative = inhibition, most hits filed as inhibitors; AID 504832; actives 5.9% (n = 310,000); also: potency is read from the fitted curve at half-maximal effect; % is scaled to controls: 0 for no effect and ±100 for the full control effect
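Luminescence readout; reporter = integrated firefly luciferase in P. falciparum. RBC culture at 2% hematocrit, 0.1% parasitemia final, 37 C/5% CO2; decreased signal taken as growth inhibition.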
Cycloheximide cs: counter-screen for Shiga toxin inhibitors: cycloheximide protein synthesis inhibition; cell reporter, cycloheximide protein synthesis inhibition counterscreen; max response, %; actives 12% (n = 300,000); AID 2314; in the data active = max response mostly above about 13%, no sharp cut-off; inactive = mostly below about 14%; also: read at 38.3 µM for the half of the compounds with a filed dose; 0% is about no effect
Pf growth 96h: inhibits malaria parasite growth, 96 h | P. falciparum luciferase reporter growth, 96 h | Potency, µM (highest dose often 28.7 µM), for the others: at the top dose activity change, negative = inhibition, actives largely listed as inhibitors | actives 6.9% (n = 320,000); also: potency is read from the fitted curve at half-maximal effect; % is scaled to controls: 0 for no effect and ±100 for the full control effect
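Infected RBCs, 2% Hct / 0.05% parasitemia final; luciferase-reporter P. falciparum; cpd 96 h, 37 C, 5% CO2; luciferase detection reagent; luminescence.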
Shiga inhibitor: inhibitors of Shiga toxin in Vero cells. Vero cells, Shiga toxin protein synthesis inhibition reporter. inhibition, % at 38.7 µM. actives 9.2% (n = 290,000). AID 2315; in the data active = inhibition mostly above about 28%, no sharp cut-off; inactive = mostly below about 43%; also: 0% is about no effect
* = called active by the depositor; i = inactive; ? = inconclusive; · = no result given. A selection: hits, their analogues and other compounds. The true share with any hit is near 21%. Unless noted, calls follow the shape of the dose curve; as a rule, active = well fitted inhibition curve with a large enough effect; inconclusive = small, poorly fitted or top-dose-only effect, or another doubt; inactive = no such curve, though single readings can be large or run the other way.

SMILES | Pf growth 48h | Cycloheximide cs | Pf growth 96h | Shiga inhibitor
COC(=O)C1=C[C@@H](C(=O)OC)C2C3=C(C(=O)[C@@]2(CC(C)C)NC(=O)c2ccccc2)[C@H](C)n2c(=O)n(C)c(=O)n2[C@@H]3C1 (some centres not stated) | · | 24.6 | · | -5.2
C=C(C)C(=O)Nc1cccc(C2=NOC3(C2)C[C@H](C(N)=O)N(C(=O)c2ccccc2C(=O)c2ccccc2)C3)c1 (some centres not stated) | ? | -3.2 | 13.1µM* | 21.5
CC1=C(C(=O)Nc2ccccc2)C2(CCCCC2)C(C#N)=C(S)N1 | · | -1.9 | 10.4µM* | -18.4
CCCCCCCCCCCCCC[N+](C)(C)Cc1ccccc1 | 1.69µM* | · | 2.69µM* | ·
COc1ccc(CC2(CO)CCN(C(C)Cc3ccc(Cl)cc3)CC2)cc1 (configuration not stated) | 11.7µM* | 1.2 | 8.4% | -8.1
Cc1ccc(C)c(S(=O)(=O)N2CCN(C(=O)Cc3c(F)cccc3Cl)CC2)c1 | ? | · | -8.4% | ·
Cc1ccc(Cn2c(=O)c3ccccc3n3nc(C)cc23)cc1 | ? | 1.5 | ? | 20.7
CN(C)CCCn1c2c(c(SCC(=O)Nc3nccs3)nc1=O)CCC2 | 5.4% | · | -6.1% | ·
COc1ccc(NC(=S)NCCc2ccccc2)c(C)c1 | ? | 8.9 | 14.7µM* | 1.0
Cc1ccccc1C(=O)N1CCN(C(c2ccccc2)c2ccccc2)CC1 | 10.4µM* | -1.7 | 5.86µM* | -6.2
CCOC(=O)C(Cc1c[nH]c2ccccc12)NC(=O)c1ccccc1Br (configuration not stated) | 178.6% | 37.5* | 56.0% | 53.2*
COc1ccc(C(=O)CCNc2ccc(F)cc2)cc1 | 25.1% | 28.5* | 39.6% | 82.1*
Cc1cc(C(=O)Nc2ccc3c(c2)OCO3)cs1 | 183.9% | 38.7* | 15.2% | 58.0*
COc1ccc(-c2c(C3C4C=CCC(C)C4C(=O)N3Cc3ccccc3)ccc3ccccc23)cc1 (configuration not stated) | · | 1.4 | · | 4.7
O=C(CSc1nnc(-c2csc3c2CCCC3)o1)Nc1ccccc1 | · | 58.4* | -36.6% | 55.1*
COc1ccc(C(=O)Nc2ccc(S(=O)(=O)NCc3ccco3)cc2)cc1OC | -12.4% | -1.6 | -17.2% | 14.5
CCN(CC)c1ccc(NC(=O)c2cncc(Br)c2)cc1 | -9.6% | 42.8* | 4.8% | 59.8*
N#CCCN/N=C(/Cc1nc2ccccc2[nH]1)c1cccc(Cl)c1 | 10.4µM* | 42.7* | · | 99.0*
COCc1nnc(NC(=O)C2CC(=O)N(C3CCCC3)C2)s1 (configuration not stated) | 5.0% | -5.1 | 0.2% | -11.2
Cc1ccccc1C(=O)N/N=C/c1ccncc1 | 25.2% | 11.4 | 36.1% | -3.5
CCN(CC)CCCNC(=O)c1cc2c(Cl)nc3ccccc3c2s1 | ? | -2.7 | ? | -4.2
Cc1cccc(N(Cc2ccccc2)C(=O)c2ccc(S(C)(=O)=O)cc2)c1 | -32.3% | 5.0 | ? | 7.9
COc1ccc(/C(C)=N/NC(=O)C2CC2)cc1 | -16.4% | 11.3 | 20.2% | 42.4*
COc1cccc2sc(Nc3nnc(-c4ccc(F)cc4)o3)nc12 | 11.7µM* | 19.4* | 1.85µM* | 38.8
COC(=O)C(Cc1c[nH]c2ccccc12)NC(=O)c1ccccc1Br (configuration not stated) | -142.6% | 8.1 | 0.0% | 54.5
SMILES | Pf growth 48h | Cycloheximide cs | Pf growth 96h | Shiga inhibitor
CCOC(=O)N1CCN(c2ccc(C(=O)CC)cc2F)CC1 | 17.0% | 14.2 | -22.6% | 28.2
Cc1ccc(N(C)S(=O)(=O)c2ccc3c(c2)NC(=O)C(C)S3)cc1 (configuration not stated) | 3.29µM* | 9.4 | ? | -6.8
CCc1ccc(C(=O)NNC(=S)Nc2ccc(S(N)(=O)=O)cc2)s1 | 20.1% | -2.9 | 17.2% | -7.7
COc1ccccc1C(C)NC(=O)c1cc(=O)[nH]c2ccccc12 (configuration not stated) | 9.3% | 7.5 | ? | 10.9
O=C(NCc1cccs1)C(=O)c1c[nH]c2ccccc12 | 114.9% | 33.2* | 101.0% | 90.2
O=C(O)c1ccc(NC(=O)c2ccccc2NC(=O)c2ccccc2Br)cc1 | 3.3% | -0.4 | ? | -3.9
Cc1ccc2nc(N(CCCN(C)C)C(=O)c3ccc4c(c3)CCCC4)sc2c1 | 10.4µM* | -9.5 | 1.85µM* | -15.4
Cc1ccc(/C=c2\sc3nc(-c4ccccc4Br)nn3c2=O)o1 | 4.3% | -1.0 | 11.7µM* | -3.9
COc1ccc(OC)c(-c2cc(C(=O)NCc3ccco3)no2)c1 | 53.5% | 8.3 | -25.3% | 31.7
Cc1ccc(S(=O)(=O)N2CCCCC2)cc1C(=O)N(CCc1ccccc1)Cc1ccccc1 | 13.1µM* | · | 9.28µM* | ·
